The target in assay [1] is Cytochrome P450 1A2 (Homo sapiens) (UniProt P05177). The assay is described as follows: p450-cyp1a2 (AID 410; calls by dose curve; further: potency means the concentration at half of the fitted maximal effect). The method in brief: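 Human CYP1A2 (20nM) demethylated Luciferin-ME at its Km (100uM) in 100mM KPO4. After 10 min compound preincubation, NADPH regeneration ran the reaction 60 min at room temperature. Luciferin was read by luminescence, normalized to 57 uM furafylline.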
Sequence of Cytochrome P450 1A2 (Homo sapiens) (P05177 whole entry, looked up): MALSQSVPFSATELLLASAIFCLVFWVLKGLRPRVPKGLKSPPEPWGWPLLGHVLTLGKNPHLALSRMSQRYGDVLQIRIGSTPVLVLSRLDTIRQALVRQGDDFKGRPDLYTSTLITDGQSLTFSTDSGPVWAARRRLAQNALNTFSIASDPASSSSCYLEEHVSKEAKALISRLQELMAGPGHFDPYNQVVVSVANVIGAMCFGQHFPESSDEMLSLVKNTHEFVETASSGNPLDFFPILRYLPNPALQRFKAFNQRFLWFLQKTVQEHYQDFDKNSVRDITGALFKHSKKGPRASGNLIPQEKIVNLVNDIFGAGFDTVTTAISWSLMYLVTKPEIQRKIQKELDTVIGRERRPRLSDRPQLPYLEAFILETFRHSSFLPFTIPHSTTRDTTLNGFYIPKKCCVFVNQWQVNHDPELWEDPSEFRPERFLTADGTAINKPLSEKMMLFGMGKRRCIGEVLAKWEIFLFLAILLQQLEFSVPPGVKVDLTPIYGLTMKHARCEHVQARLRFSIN

Assay [2] has as its target Mitogen-activated protein kinase 10 (Mus musculus) (UniProt Q61831). Put plainly: JNK3 AlphaScreen Assay (AID 530; active means well fitted curve in either direction with a large enough effect, not every such curve was filed as active;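 further: kinase came from lysate of stimulated human HepG2 cells; signal reports phosphorylation of biotinylated GST-cJun 1-79 at Ser73 with 10 µM ATP; series mostly up to about 57 µM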). The method in brief: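 JNK3 came from HepG2 lysates pre-activated with IL-1beta and TNF-alpha and phosphorylated biotinylated GST-cJun (1-79) at 10 uM ATP, pH 7.6, room temperature. Compounds were titrated. AlphaScreen signal used anti-phospho-cJun (Ser73) antibody.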
A general note: Bead proximity is the source of the signal in Alpha formats.

Assay [3] deals with 3',5'-cyclic-AMP phosphodiesterase 4B (Homo sapiens) (UniProt Q07343). The assay is described as follows: qHTS Assay for Inhibitors of PDE-IV (AID 607; active means well fitted activation curve with a large enough effect in the main read-out, with a control signal flat, not every such curve was filed as active). The method in brief:
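The readout is membrane depolarisation from a cAMP-sensing CNG channel, detected with a potential dye at ex 535/em 590. Cells were HEK293-derived (endogenous PDE-IV) at 1000 cells/well, titrated up to 22.9 uM final.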

Assay [4] addresses Cytochrome P450 2C9 (Homo sapiens) (UniProt P11712). Put plainly: qHTS Assay for Inhibitors and Substrates of Cytochrome P450 2C9 (AID 883). Further: potency means the concentration at half of the fitted maximal effect; nearly all actives have a fitted effect of over 60% in size. The method in brief:
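Human CYP2C9 (10nM) hydroxylated Luciferin-H (100uM, at its KM) to luciferin in 25mM KPO4. Compound was preincubated 10 min at 37C, then NADPH regeneration started a 60 min reaction at 37C. Luminescence was read after detection reagent, normalized to 57uM sulphaphenazole.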
A general note: Quantitative high-throughput screening tests each substance at several concentrations.

In assay [5] the target is Cytochrome P450 3A4 (Homo sapiens) (UniProt P08684). Put plainly: qHTS Assay for Inhibitors and Substrates of Cytochrome P450 3A4 (AID 884). Further: potency means the concentration at half of the fitted maximal effect; nearly all actives have a fitted effect of over 50% in size. The method in brief:
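20 nM human CYP3A4 with 25 uM Luciferin-PPXE (at KM) in 200 mM KPO4, preincubated 10 min with compound; NADPH regeneration started a 60 min RT reaction. Luciferin detected by luminescence, normalized to 57 uM ketoconazole as full inhibition.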

Assay [6] has the same target. The assay is described as follows: qHTS Assay for Activators of Cytochrome P450 3A4 (AID 885). Further: nearly all actives have a fitted effect of over 65% in size. The method in brief: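 Steps: enzyme/substrate mix dispensed; compound added, 10 min RT; NADPH regeneration solution added, 60 min RT; luciferin detection buffer stops reaction; 20 min later luminescence measured.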
In assay [7] the target is Cytochrome P450 2C19 (Homo sapiens) (UniProt P33261). Put plainly: qHTS Assay for Inhibitors and Substrates of Cytochrome P450 2C19 (AID 899). Further: potency means the concentration at half of the fitted maximal effect; nearly all actives have a fitted effect of over 60% in size. The method in brief:
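Human CYP2C19 (5nM) with Luciferin-H EGE at 10uM (its KM) in 50mM KPO4 was preincubated with compound for 10 min at 37C. NADPH regeneration started a 60 min 37C reaction. Luciferin was read by luminescence, normalized to 57uM ketoconazole.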

Structures are written as SMILES. Records with an inconclusive call do not appear. The source made the active and inactive calls. Unless noted, the call rests on the fitted dose curve; in most records, active means well fitted curve in the direction sought with a large enough effect; inconclusive means small, poorly fitted or top-dose-only effect, or another doubt; inactive means no such curve, though single readings can be large; an effect the other way counts as inactive or inconclusive.

Sequence of Cytochrome P450 2C9 (Homo sapiens) (P11712 whole entry, looked up): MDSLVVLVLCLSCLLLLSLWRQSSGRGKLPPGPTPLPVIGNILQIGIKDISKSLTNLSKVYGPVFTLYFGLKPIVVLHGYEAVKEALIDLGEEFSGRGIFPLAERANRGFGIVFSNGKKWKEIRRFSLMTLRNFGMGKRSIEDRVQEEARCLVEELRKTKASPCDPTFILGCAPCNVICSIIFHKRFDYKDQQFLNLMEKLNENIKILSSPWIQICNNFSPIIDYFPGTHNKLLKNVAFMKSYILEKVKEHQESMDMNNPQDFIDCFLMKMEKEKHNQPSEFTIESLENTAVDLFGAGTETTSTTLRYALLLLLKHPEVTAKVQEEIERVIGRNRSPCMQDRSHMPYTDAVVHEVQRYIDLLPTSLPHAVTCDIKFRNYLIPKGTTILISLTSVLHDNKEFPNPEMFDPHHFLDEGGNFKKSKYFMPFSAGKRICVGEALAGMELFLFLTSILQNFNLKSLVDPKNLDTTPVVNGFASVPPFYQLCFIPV
Sequence of 3',5'-cyclic-AMP phosphodiesterase 4B (Homo sapiens) (Q07343 whole entry, looked up): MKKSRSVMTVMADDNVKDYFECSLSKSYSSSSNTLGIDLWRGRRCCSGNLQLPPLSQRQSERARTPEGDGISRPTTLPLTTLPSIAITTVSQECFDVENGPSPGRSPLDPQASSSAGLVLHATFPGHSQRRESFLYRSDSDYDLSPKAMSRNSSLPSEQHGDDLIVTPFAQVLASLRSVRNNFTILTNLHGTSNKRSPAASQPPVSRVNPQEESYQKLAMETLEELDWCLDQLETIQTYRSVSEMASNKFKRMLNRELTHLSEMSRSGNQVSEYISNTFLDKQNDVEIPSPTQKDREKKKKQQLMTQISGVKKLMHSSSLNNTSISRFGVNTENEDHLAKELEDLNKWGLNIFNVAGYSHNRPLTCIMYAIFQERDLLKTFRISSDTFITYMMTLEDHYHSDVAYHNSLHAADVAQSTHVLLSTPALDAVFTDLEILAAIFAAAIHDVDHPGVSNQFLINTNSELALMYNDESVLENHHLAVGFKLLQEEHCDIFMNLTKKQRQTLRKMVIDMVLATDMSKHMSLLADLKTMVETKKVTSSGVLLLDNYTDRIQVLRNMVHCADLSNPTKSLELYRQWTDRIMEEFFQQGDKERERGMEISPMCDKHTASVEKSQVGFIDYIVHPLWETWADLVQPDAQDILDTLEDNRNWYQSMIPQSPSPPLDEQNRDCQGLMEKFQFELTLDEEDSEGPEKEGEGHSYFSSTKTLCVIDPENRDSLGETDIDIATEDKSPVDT
Sequence of Cytochrome P450 3A4 (Homo sapiens) (P08684 whole entry, looked up): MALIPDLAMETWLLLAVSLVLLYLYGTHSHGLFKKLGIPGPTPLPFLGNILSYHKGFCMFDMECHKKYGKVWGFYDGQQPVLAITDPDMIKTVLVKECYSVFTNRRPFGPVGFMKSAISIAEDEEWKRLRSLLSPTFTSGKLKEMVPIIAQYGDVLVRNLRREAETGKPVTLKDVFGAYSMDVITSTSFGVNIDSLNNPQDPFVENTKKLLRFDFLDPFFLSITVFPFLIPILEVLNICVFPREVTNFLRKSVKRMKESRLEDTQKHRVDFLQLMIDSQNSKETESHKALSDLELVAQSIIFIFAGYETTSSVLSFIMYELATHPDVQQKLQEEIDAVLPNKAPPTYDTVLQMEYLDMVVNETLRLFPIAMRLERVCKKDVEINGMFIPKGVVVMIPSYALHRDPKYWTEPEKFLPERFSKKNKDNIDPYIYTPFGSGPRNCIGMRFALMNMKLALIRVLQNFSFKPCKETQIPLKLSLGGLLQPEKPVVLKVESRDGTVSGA
Sequence of Cytochrome P450 2C19 (Homo sapiens) (P33261 whole entry, looked up): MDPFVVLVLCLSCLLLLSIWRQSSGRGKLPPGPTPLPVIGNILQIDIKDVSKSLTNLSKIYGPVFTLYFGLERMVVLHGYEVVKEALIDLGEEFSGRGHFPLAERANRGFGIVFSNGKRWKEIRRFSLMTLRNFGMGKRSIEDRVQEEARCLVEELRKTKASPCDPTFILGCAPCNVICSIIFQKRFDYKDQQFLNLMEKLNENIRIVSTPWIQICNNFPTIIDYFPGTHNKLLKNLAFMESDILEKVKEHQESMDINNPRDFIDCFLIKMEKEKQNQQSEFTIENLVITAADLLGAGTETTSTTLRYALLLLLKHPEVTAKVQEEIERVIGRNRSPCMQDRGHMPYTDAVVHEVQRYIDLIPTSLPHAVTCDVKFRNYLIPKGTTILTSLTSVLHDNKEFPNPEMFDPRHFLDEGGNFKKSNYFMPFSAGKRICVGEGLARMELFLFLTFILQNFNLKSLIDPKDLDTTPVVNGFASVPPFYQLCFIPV

As to `CCCC[C@@H]1C[C@H]1C(NC(=O)c1ccc(-c2ccccc2)cc1)c1ccc(-c2ccccc2)cc1` (stereo partly specified), the Potency entry in assay [1], in assay [2] and in assay [3] was “inactive” each time.
Consider `COC(=O)[C@@]1(Cc2ccc(OC)cc2)[C@H]2c3cc(C(=O)N(C)C)n(CCN4CNCC4=O)c3C[C@H]2CN1C(=O)c1ccccc1`, for which the Potency in assay [1] is 20 µM (active). Besides, the Potency result in assay [2] and in assay [3] was “inactive” each time.
With `COC(=O)[C@@]1(Cc2ccccc2)[C@H]2c3cc(C(=O)N4CCCC4)n(Cc4cc(F)cc5c4OCOC5)c3C[C@H]2CN1C(=O)c1ccccc1`, the Potency entry in assay [1], in assay [2], in assay [3] and in assay [6] was “inactive” in each case. Further, the Potency in assay [4] is 0.316 µM (active); in assay [5], 3.98 µM (active); in assay [7], 0.251 µM (active).
On to `C[C@@]1(C(NC(=O)c2ccccc2)c2ccc(-c3ccccc3)cc2)C[C@H]1C1CCCCC1` (stereo partly specified), for which the Potency entry in assay [1], in assay [2] and in assay [3] was “inactive” throughout.
For the compound `CC(Cc1ccccc1)C(=O)NCc1ccccn1` (stereo unspecified), the Potency in assay [1] is 15.8 µM (active). For the same compound, the Potency result in assay [2] and in assay [3] was “inactive” each time.
Regarding `COC(=O)[C@@]1(Cc2ccccc2)[C@H]2c3cc(C(=O)N(C)C)n(Cc4ccsc4Br)c3C[C@H]2CN1C(=O)c1ccccc1`, the Potency result in assay [1], in assay [2], in assay [3] and in assay [6] was “inactive” in each case. In addition, the Potency was 3.98 µM (active) in assay [4], 1.58 µM (active) in assay [5] and 2 µM (active) in assay [7].
In the case of `COC(=O)[C@@]1(Cc2ccc(OC)cc2)[C@H]2c3cc(C(=O)N4CCCC4)n(CCc4c[nH]c5ccc(OC)cc45)c3C[C@H]2CN1C(=O)c1ccccc1`, the Potency in assay [1] was 10 µM (active). Moreover, the Potency result in assay [2] and in assay [3] was “inactive” throughout.
As to `CC1=C(C(=O)OCc2ccccc2)C(c2ccc3ccccc3c2)NC(=O)N1CCCCCC(=O)O` (stereo unspecified), the Potency was 20 µM (active) in assay [1] and 7.94 µM (active) in assay [4]. In addition, the Potency result in assay [2], in assay [3] and in assay [6] was “inactive” in each case.
Consider `COC(=O)[C@@]1(Cc2ccccc2)[C@H]2c3cc(C(=O)N4CCCC4)n(Cc4cccc5ccccc45)c3C[C@H]2CN1C(=O)c1ccccc1`, for which the results for the Potency in assay [1], in assay [4] and in assay [5] were 15.8 µM (active), 0.251 µM (active) and 1.58 µM (active), respectively. The Potency entry in assay [2], in assay [3] and in assay [6] was “inactive” throughout.
Turning to `COCCn1c(C(=O)N2CCCC2)cc2c1C[C@H]1CN(C(=O)c3ccccc3)[C@@](Cc3ccc(F)cc3)(C(=O)OC)[C@@H]21`, the Potency in assay [1] was 31.6 µM (active). Also, the Potency entry in assay [2] and in assay [3] was “inactive” each time.
Take `COC(=O)[C@@]1(Cc2ccc(F)cc2)[C@H]2c3cc(C(=O)N4CCCC4)n(CCN4CNCC4=O)c3C[C@H]2CN1C(=O)c1ccccc1`: the Potency is 15.8 µM (active) in assay [1], 7.94 µM (active) in assay [4] and 2 µM (active) in assay [5]. Also, the Potency entry in assay [2], in assay [3] and in assay [6] was “inactive” throughout.
Turning to `C[C@@]1(C(NC(=O)c2ccc(-c3ccccc3)cc2)c2ccc(Cl)cc2)C[C@H]1C1CCCCC1` (stereo partly specified), the Potency result in assay [1], in assay [2] and in assay [3] was “inactive” each time.
Take `C[C@@]1(C(NC(=O)Cc2ccc(C(F)(F)F)cc2)c2ccc(-c3ccccc3)cc2)C[C@H]1C1CCCCC1` (stereo partly specified): the Potency entry in assay [1], in assay [2] and in assay [3] was “inactive” each time.
As for `COC(=O)[C@@]1(Cc2ccccc2)[C@H]2c3cc(C(=O)N(C)C)n(CCN4CNCC4=O)c3C[C@H]2CN1C(=O)c1ccccc1`, the Potency in assay [1] was 5.01 µM (active). Further, the Potency entry in assay [2] and in assay [3] was “inactive” each time.
`COC(=O)[C@@]1(Cc2ccc(OC)cc2)[C@H]2c3cc(C(=O)N(C)C)[nH]c3C[C@H]2CN1C(=O)c1ccccc1`: the Potency in assay [1] is 20 µM (active); in assay [4], 3.98 µM (active); in assay [5] it was 1.58 µM (active). Besides, the Potency entry in assay [2], in assay [3] and in assay [6] was “inactive” each time.
For `COC(=O)[C@@]1(Cc2ccccc2)[C@H]2c3cc(C(=O)N4CCCC4)n(Cc4ccc(C(F)(F)F)nc4)c3C[C@H]2CN1C(=O)c1ccccc1`, the Potency result in assay [1], in assay [2], in assay [3] and in assay [6] was “inactive” throughout. In addition, the results for the Potency in assay [4] and in assay [5] were 5.01 µM (active) and 3.16 µM (active), respectively.
As to `COC(=O)[C@@]1(Cc2ccc(OC)cc2)[C@H]2c3cc(C(=O)N4CCCC4)n(CCc4c[nH]c5ccc(O)cc45)c3C[C@H]2CN1C(=O)c1ccccc1`, the Potency entry in assay [1], in assay [2], in assay [3] and in assay [6] was “inactive” throughout. The Potency in assay [4] is 3.16 µM (active); in assay [5] it was 1.58 µM (active).

Values taken from PubChem BioAssay (NCATS).
